Measured values: article PMC10726135, “HNF4α isoforms regulate the circadian balance between carbohydrate and lipid metabolism in the liver”
Whole data set: some 18,000 sequences, median “log2 normalized intensity” near 0.36, cut for the highest 2% near 7.3. What follows is part of a selection rich in the highest values, with near analogues and random picks from the rest.

What follows are sequences tested against T1, HNF4alpha8 (COS-7 nuclear extract) (Homo sapiens, UniProt P41235-5 1-452) (assay: protein-binding microarray; COS-7 nuclear extract on double-stranded Agilent 4x180k PBM; binding buffer, salt, pH and temperature not given in the material; high values mean tight binding). Conditions: chain copies: 2; label: 3' end of strand 1 on the slide; dsDNA, one strand shown.
T1 sequence: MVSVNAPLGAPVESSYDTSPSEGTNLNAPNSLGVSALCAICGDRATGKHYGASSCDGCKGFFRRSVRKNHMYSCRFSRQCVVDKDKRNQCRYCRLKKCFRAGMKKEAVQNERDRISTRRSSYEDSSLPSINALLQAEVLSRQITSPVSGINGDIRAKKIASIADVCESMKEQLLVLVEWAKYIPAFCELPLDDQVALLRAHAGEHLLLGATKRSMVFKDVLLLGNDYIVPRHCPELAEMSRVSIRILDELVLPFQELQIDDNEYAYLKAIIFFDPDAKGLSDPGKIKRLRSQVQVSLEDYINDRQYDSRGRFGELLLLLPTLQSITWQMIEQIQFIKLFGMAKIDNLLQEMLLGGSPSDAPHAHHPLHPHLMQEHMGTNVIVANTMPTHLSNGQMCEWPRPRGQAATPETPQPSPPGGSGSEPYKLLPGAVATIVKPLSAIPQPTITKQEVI
Summary of the method: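 Binding signal was defined as the normalized, background-corrected gProcessedSignal reported by Agilent software. It came from nuclear extracts of COS-7 cells transiently transfected with a human HNF4α isoform expression vector, applied to a custom Agilent SurePrint G3 4x180k array. That array held ~44,000 test sequences in quadruplicate as double-stranded ~60-nt oligonucleotides, and bound HNF4α was imaged at 2-µm resolution on an Agilent G2565CA scanner.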

**Q.** With “GATTGACTCAGGCATTCTGACCTTTGTCTCGCCTAGGGAGATTAGAGTATCGGTCGA” as the sequence, how does the binding signal read?
**A.** The binding signal was 7.94 log2 normalized intensity.

**Q.** “ACATGACCTTTGTCCGTTCCTGCCTGGAGCGCCTAGGGAGATTAGAGTATCGGTCGA” was tested. Which binding signal did it give?
**A.** Its binding signal is 5.37 log2 normalized intensity.

**Q.** Which binding signal does the source give for “GAAGGAGAGTGACCTCTGCTTGAAGGCATTGCCTAGGGAGATTAGAGTATCGGTCGA” here?
**A.** The binding signal was 1.78 log2 normalized intensity.

**Q.** With “ACTTCTGTCTCCAGAAATCAACCTTTGATCGCCTAGGGAGATTAGAGTATCGGTCGA” as the sequence, how does the binding signal read?
**A.** The binding signal was 8.8 log2 normalized intensity.

**Q.** Which binding signal does the source give for “ATGGACTTTGAAGGAGATTCCTGTGTCAGCGCCTAGGGAGATTAGAGTATCGGTCGA” here?
**A.** Its binding signal is 1.23 log2 normalized intensity.

**Q.** How did the binding signal turn out when “AAATATTGTCAGTGAGGAATGTGCAAACGGGCCTAGGGAGATTAGAGTATCGGTCGA” was run?
**A.** Its binding signal is 0.32 log2 normalized intensity.

**Q.** “GGAATTTGGACTTCAGCCCAGGCTGATTATGCCTAGGGAGATTAGAGTATCGGTCGA” was tested. Which binding signal did it give?
**A.** The binding signal was 4.7 log2 normalized intensity.

**Q.** How did the binding signal turn out when “TCAGACAAGTTGCAGGGATGGACTTTAATCGCCTAGGGAGATTAGAGTATCGGTCGA” was run?
**A.** Its binding signal is 7.17 log2 normalized intensity.

**Q.** Which binding signal does the source give for “AAATCTGCCCAACCTTTGCCCCTGGAGGGAGCCTAGGGAGATTAGAGTATCGGTCGA” here?
**A.** The binding signal was 4.18 log2 normalized intensity.

**Q.** How did the binding signal turn out when “GGGTTTGTTTTTTGCCCTTTGTACCCACACGCCTAGGGAGATTAGAGTATCGGTCGA” was run?
**A.** The binding signal was 8.41 log2 normalized intensity.

**Q.** With “GGATGCCCTTTGACCTCTGCTTCCTGCTACGCCTAGGGAGATTAGAGTATCGGTCGA” as the sequence, how does the binding signal read?
**A.** Its binding signal is 6.5 log2 normalized intensity.

**Q.** How did the binding signal turn out when “CAAAATATCTCACTCCCACACTGGTAACCTGCCTAGGGAGATTAGAGTATCGGTCGA” was run?
**A.** The binding signal was 0.32 log2 normalized intensity.

**Q.** Which binding signal does the source give for “TTATCTTGATGGTTAAAGTCCAATCTTCTGGCCTAGGGAGATTAGAGTATCGGTCGA” here?
**A.** Its binding signal is 4.82 log2 normalized intensity.

**Q.** Which binding signal does the source give for “CATAGCAAGAGTGACCTTTGCTCCAGTTCCGCCTAGGGAGATTAGAGTATCGGTCGA” here?
**A.** The binding signal was 8.19 log2 normalized intensity.

**Q.** Which binding signal does the source give for “AGGTACTGGTAGCCTGGGCCCCAGGGGACGGCCTAGGGAGATTAGAGTATCGGTCGA” here?
**A.** Its binding signal is -0.625 log2 normalized intensity.

**Q.** How did the binding signal turn out when “TGACCTTTGCATTCTTACCCAAGCCCCAAAGCCTAGGGAGATTAGAGTATCGGTCGA” was run?
**A.** The binding signal was 4.12 log2 normalized intensity.

**Q.** With “GTGACTACCTGGTTAAAAGGACAACCTTCGGCCTAGGGAGATTAGAGTATCGGTCGA” as the sequence, how does the binding signal read?
**A.** The binding signal was -0.397 log2 normalized intensity.

**Q.** How did the binding signal turn out when “CAACCCATCCAACTCCTTGAGAAGTACAACGCCTAGGGAGATTAGAGTATCGGTCGA” was run?
**A.** The binding signal was -0.809 log2 normalized intensity.

**Q.** Which binding signal does the source give for “GCCCCTGGCTGGGCCCTGACCTCAAGTGACGCCTAGGGAGATTAGAGTATCGGTCGA” here?
**A.** The binding signal was 2.6 log2 normalized intensity.

**Q.** How did the binding signal turn out when “AGCCTACCCACCCACACCTCCCCTTTGTTTGCCTAGGGAGATTAGAGTATCGGTCGA” was run?
**A.** Its binding signal is 3.22 log2 normalized intensity.

**Q.** “TATCCAATAAAACACTATCTTCTTTCAGTGGCCTAGGGAGATTAGAGTATCGGTCGA” was tested. Which binding signal did it give?
**A.** The binding signal was 0.405 log2 normalized intensity.

**Q.** With “GAAGATCGCAGACTTTGGACTCTGCAAGGAGCCTAGGGAGATTAGAGTATCGGTCGA” as the sequence, how does the binding signal read?
**A.** Its binding signal is 6.68 log2 normalized intensity.

**Q.** With “TCTACTCCCTGTTCTTACACCTGCTCCCCTGCCTAGGGAGATTAGAGTATCGGTCGA” as the sequence, how does the binding signal read?
**A.** The binding signal was 2.97 log2 normalized intensity.

**Q.** For “TAGGCATGCAAACTTTGTTTAATGATTGCAGCCTAGGGAGATTAGAGTATCGGTCGA”, which binding signal is on record?
**A.** The binding signal was 0.0707 log2 normalized intensity.

**Q.** Which binding signal does the source give for “ACACCAGGCCCTCGGCATCATGCCCTTTGGGCCTAGGGAGATTAGAGTATCGGTCGA” here?
**A.** Its binding signal is 4.63 log2 normalized intensity.

**Q.** “GAAACTTATTGTGAACTGGAGCAAAGGTCAGCCTAGGGAGATTAGAGTATCGGTCGA” was tested. Which binding signal did it give?
**A.** Its binding signal is 5.97 log2 normalized intensity.

**Q.** With “AGTATATTGGCTTGGCTGTGTCCCTTGACCGCCTAGGGAGATTAGAGTATCGGTCGA” as the sequence, how does the binding signal read?
**A.** The binding signal was 3.67 log2 normalized intensity.

**Q.** How did the binding signal turn out when “GGACAAAGTTCCCCGGGCAGCTGTGTTTGCGCCTAGGGAGATTAGAGTATCGGTCGA” was run?
**A.** Its binding signal is 0.702 log2 normalized intensity.

**Q.** “CCTGACCTGCCCTTTGTCCCTCCTGCTAGTGCCTAGGGAGATTAGAGTATCGGTCGA” was tested. Which binding signal did it give?
**A.** Its binding signal is 3.93 log2 normalized intensity.

**Q.** Which binding signal does the source give for “ATCTCTAAGCTACTGAAAATGACCTTTGTTGCCTAGGGAGATTAGAGTATCGGTCGA” here?
**A.** The binding signal was 6.73 log2 normalized intensity.

**Q.** “ATTGGGTCCACACATTCCTAGACCTTTGACGCCTAGGGAGATTAGAGTATCGGTCGA” was tested. Which binding signal did it give?
**A.** Its binding signal is 3.87 log2 normalized intensity.

**Q.** Which binding signal does the source give for “TAGGAGACTGTCTTAGGAAAGAACAGGTCAGCCTAGGGAGATTAGAGTATCGGTCGA” here?
**A.** Its binding signal is 0.841 log2 normalized intensity.

**Q.** For “GACCTTTGCCCTCTGGCCCTTAAAGGCTTTGCCTAGGGAGATTAGAGTATCGGTCGA”, which binding signal is on record?
**A.** The binding signal was 7.8 log2 normalized intensity.

**Q.** “CCTTACCTCCATTAACTAACCTTTGAACCAGCCTAGGGAGATTAGAGTATCGGTCGA” was tested. Which binding signal did it give?
**A.** The binding signal was 7.58 log2 normalized intensity.

**Q.** How did the binding signal turn out when “GTGACCTTTGACCTCAGAGAGCCGGAAACTGCCTAGGGAGATTAGAGTATCGGTCGA” was run?
**A.** Its binding signal is 8.02 log2 normalized intensity.

**Q.** With “GAGGGTGGGTTCAAAGGTCAGAAAAAGCTGGCCTAGGGAGATTAGAGTATCGGTCGA” as the sequence, how does the binding signal read?
**A.** The binding signal was 7.27 log2 normalized intensity.

**Q.** With “AGATAAGACAAGCTCTGTTTGTTTTGTTACGCCTAGGGAGATTAGAGTATCGGTCGA” as the sequence, how does the binding signal read?
**A.** The binding signal was 1.26 log2 normalized intensity.

**Q.** How did the binding signal turn out when “CTGATGAATAGAAAGAGGTCAATGTACTTAGCCTAGGGAGATTAGAGTATCGGTCGA” was run?
**A.** Its binding signal is 2.94 log2 normalized intensity.

**Q.** With “GGCATTAATTCTTCTTTGAAAGTTTGGTGGGCCTAGGGAGATTAGAGTATCGGTCGA” as the sequence, how does the binding signal read?
**A.** Its binding signal is 1.65 log2 normalized intensity.

**Q.** Which binding signal does the source give for “TCCCTTTGATATTTATCAAGATGAACTTTGGCCTAGGGAGATTAGAGTATCGGTCGA” here?
**A.** Its binding signal is 5.51 log2 normalized intensity.

**Q.** Which binding signal does the source give for “GAGAGGCTTATGCATGGGAGATCTTCAGTAGCCTAGGGAGATTAGAGTATCGGTCGA” here?
**A.** Its binding signal is -0.357 log2 normalized intensity.

**Q.** For “ATGCACGTGCTCCAGGAGGGGAGGAGGGTCGCCTAGGGAGATTAGAGTATCGGTCGA”, which binding signal is on record?
**A.** Its binding signal is 3.4 log2 normalized intensity.

**Q.** For “GAATTCCATCCCAGGTCCACAGTGCACATTGCCTAGGGAGATTAGAGTATCGGTCGA”, which binding signal is on record?
**A.** The binding signal was 2.26 log2 normalized intensity.
